# Values joined by “and” are separate entries in the source; they are usually repeats but may differ in a detail not shown here. Equal entries are not always repeated. Inconclusive results are not listed. Where a call stands in place of a potency, no number is given. Active and inactive are the calls of the source. Calls come from the whole dose curve; as a rule, active = well fitted inhibition curve with a large enough effect in the signal ratio in the repeat runs (not every such curve was filed as active); inconclusive = weak or mixed curves; inactive = flat fitted curve, though single readings scatter; the % refers to the signal ratio.
# Target: Progesterone receptor (Homo sapiens) (UniProt P06401)
# Sequence (P06401 whole entry, looked up): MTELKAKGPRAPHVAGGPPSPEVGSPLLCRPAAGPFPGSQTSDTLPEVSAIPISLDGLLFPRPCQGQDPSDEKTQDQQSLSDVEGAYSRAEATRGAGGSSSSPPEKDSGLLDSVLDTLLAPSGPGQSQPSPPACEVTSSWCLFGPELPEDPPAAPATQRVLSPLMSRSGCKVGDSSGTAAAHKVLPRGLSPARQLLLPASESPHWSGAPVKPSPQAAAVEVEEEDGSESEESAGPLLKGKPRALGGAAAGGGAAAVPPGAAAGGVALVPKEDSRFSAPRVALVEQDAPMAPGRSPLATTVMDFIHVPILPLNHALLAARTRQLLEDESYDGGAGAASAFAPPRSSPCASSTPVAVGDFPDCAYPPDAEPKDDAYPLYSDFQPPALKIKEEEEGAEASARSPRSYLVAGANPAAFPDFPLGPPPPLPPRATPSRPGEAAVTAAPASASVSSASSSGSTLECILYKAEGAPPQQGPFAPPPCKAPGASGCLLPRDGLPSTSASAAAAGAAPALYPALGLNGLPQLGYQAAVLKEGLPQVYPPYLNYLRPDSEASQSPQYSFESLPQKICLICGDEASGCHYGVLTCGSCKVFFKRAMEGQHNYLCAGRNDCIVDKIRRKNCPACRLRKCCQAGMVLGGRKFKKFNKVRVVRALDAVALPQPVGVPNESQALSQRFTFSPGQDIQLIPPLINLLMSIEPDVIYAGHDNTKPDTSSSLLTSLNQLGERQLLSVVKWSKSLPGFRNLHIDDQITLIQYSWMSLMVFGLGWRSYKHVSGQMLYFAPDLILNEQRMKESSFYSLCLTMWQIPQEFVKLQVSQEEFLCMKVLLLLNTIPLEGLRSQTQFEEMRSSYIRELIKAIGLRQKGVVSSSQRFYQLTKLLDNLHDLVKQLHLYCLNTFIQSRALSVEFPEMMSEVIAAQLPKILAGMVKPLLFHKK
# Assay: qHTS assay to identify small molecule antagonists of the progesterone receptor (PR) signaling pathway (AID 1346795)
# Details: PR-UAS-bla HEK293T, beta-lactamase FRET ratio, 16 h; series mostly up to 92.4 µM
# Description: National Center for Advancing Translational Sciences [NCATS]
# NIH Chemical Genomics Center [NCGC]
# U.S. Environmental Protection Agency [EPA]
# National Institutes of Environmental Health Sciences [NIEHS]
# National Toxicology Program [NTP]
# U.S. Food and Drug Administration [FDA]
# Progesterone receptor (PR), a nuclear hormone receptor, plays an important role in development, metabolic homeostasis and reproduction. […] Endocrine disrupting chemicals (EDCs) and their interactions with steroid hormone receptors like PR causes disruption of normal endocrine function. To identify the compounds that inhibit PR signaling, a PR-UAS-bla GripTite cell line i.e. PR-UAS-bla HEK293T (Invitrogen, Carlsbad, CA, USA) containing a beta-lactamase reporter gene under the control of an Upstream Activator Sequence (UAS) was used to screen Tox21 10K compound library.
# Tox21 Assay Protocol Summary:
# PR-UAS-bla HEK293T cells were dispensed at 3,000 cells/4 uL of assay medium containing 2% charcoal stripped FBS per well into black wall/clear-bottom 1536-well plates using a Multidrop Combi (ThermoFisher Scientific, Waltham, MA) dispenser. After the assay plates were incubated at a 37C and 5% CO2 for 6 hr, 23 nL of compounds dissolved in DMSO, positive controls or DMSO only was transferred to the assay plate by a Pintool station (Kalypsys, San Diego, CA), followed by addition of 1 uL (1nM as final concentration) of Promegestone (R5020) in assay medium using a BioRAPTR FRD (Flying Reagent Dispenser, Aurora Discovery, San Diego, CA). The plates were incubated at 37C and 5% CO2 for 16 hr. Then 1 uL of LiveBLAzer B/G FRET substrate was added using a FRD. After the plates were incubated at room temperature for 2 hours, fluorescence intensity was measured by an Envision plate reader (PerkinElmer, Shelton, CT).
# Potency is the fitted concentration of half-maximal effect.
row,SMILES,Potency
1,Oc1ccccc1Br,inactive
2,CC(C)C1CCC(Cc2ccc(Cl)cc2)C1(O)Cn1cncn1 (stereo not given),3.4 µM (active)
3,c1ccc(Nc2ccc3ccccc3c2)cc1,17.2 µM (active)
4,CC(=O)c1cc(C(C)(C)C)cc2c1CCC2(C)C,inactive
5,CCOP(=S)(OCC)SCS(=O)(=O)CC,inactive
6,N#CCCSCCC#N,inactive
7,COP(=O)(OC)SCn1c(=O)oc2cc(Cl)cnc21,inactive
8,Nc1ccccc1C(=O)OC/C=C/c1ccccc1,27.4 µM (active)
9,N#Cc1ccccc1Cl,inactive
10,ClC1=C(Cl)[C@]2(Cl)[C@@H]3[C@@H](Cl)[C@H](Cl)C[C@@H]3[C@@]1(Cl)C2(Cl)Cl,inactive
11,ClC(Cl)=C(Cl)Cl,inactive
12,c1ccc2c(c1)OCC(C1=NCCN1)O2 (stereo not given),21.1 µM (active)
13,N#C/C=C/c1ccccc1,inactive
14,Nc1ccc(Cc2ccc(N)c(Cl)c2)cc1Cl,13.2 µM (active)
15,CCOC(=O)c1ccccc1S(=O)(=O)NC(=O)Nc1nc(Cl)cc(OC)n1,inactive
16,O=C(CCCN1CCC2(CC1)C(=O)NCN2c1ccccc1)c1ccc(F)cc1,inactive
17,CNC(C)Cc1ccc2c(c1)OCO2 (stereo not given),75.1 µM (active)
18,CC(C)CC(C)N (stereo not given),inactive
19,ClCc1ccc(Cl)cc1Cl,inactive
20,COC[C@H](C)N(C(=O)CCl)c1c(C)csc1C,inactive

row,SMILES,Potency
1,CC(=O)[O-].CC(=O)[O-].O.O.[Cd+2],0.603 µM (active)
2,FC(Cl)(Cl)Cl,inactive
3,COP(=O)(CCC(=O)NCO)OC,inactive
4,CCCCN(CCCC)C(=S)[S-].CCCCN(CCCC)C(=S)[S-].[Zn+2],12.2 µM (active)
5,Fc1cccc(Cl)c1CCl,inactive
6,NC(=O)c1ccc(N)nc1,inactive
7,Cc1cc(N=Nc2ccccc2C)ccc1N,12.2 µM (active)
8,COCC(=O)N(c1c(C)cccc1C)[C@H](C)C(=O)OC,inactive
9,O=C1c2ccccc2C(=O)C1C(=O)C(c1ccccc1)c1ccc(Cl)cc1 (stereo not given),19.3 µM (active)
10,Clc1ccc(C(c2ccc(Cl)cc2)C(Cl)(Cl)Cl)cc1,7.7 µM (active) and 5.96 µM (active)
11,Clc1ccc(Oc2ccccc2)cc1,inactive
12,CC(c1ccc(O)cc1)c1ccc(O)cc1,6.86 µM (active)
13,CCCN(CC)CC1COC2(CCC(C(C)(C)C)CC2)O1 (stereo not given),inactive
14,CN(C)S(=O)(=O)N(SC(F)(Cl)Cl)c1ccccc1,48.6 µM (active)
15,C=CC(=O)OCCCCOC(=O)C=C,inactive
16,S=C=Nc1cccc2ccccc12,67.9 µM (active)
17,CCc1ccccc1C,inactive
18,CC(Cl)CN(C)C (stereo not given),inactive
19,O=C/C(Cl)=C(/Cl)C(=O)O,inactive
20,O=[N+]([O-])c1ccc(Oc2ccc(C(F)(F)F)cc2[N+](=O)[O-])cc1,7.7 µM (active)

# — PubChem BioAssay (Tox21)
